aSyn UTR act: Activators via SNCA 5'UTR binding, MLPCN. alpha-synuclein 5'UTR reporter, activators screen. activity score, % (tested at 7.5 µM), hits read low. actives 7.1% (n = 300,000). AID 1814, 2009; in the data active = activity score below about -60%
* = called active by the depositor. A selection follows.

SMILES | aSyn UTR act
CC(C)c1ccc(N2C(=O)NC(=O)/C(=C\C=C\c3ccco3)C2=O)cc1 | -70*
CCC1(OC(=O)CN)C(=O)OCc2c1cc1n(c2=O)Cc2cc3ccccc3nc2-1 (centres undefined) | 103
CNC(=O)Oc1cccc(-c2cn3cc(Cl)ccc3n2)c1 | 61
N=C1c2ccccc2CN1NC(=O)c1ccc(F)cc1 | -62*
C#CCOc1cc(C2C3=C(COC3=O)Nc3cc4c(cc32)OCO4)ccc1OC (centres undefined) | 78
O=[N+]([O-])c1ccc(NC2CCCC2)c2ccncc12 | 58
Cc1ccc(N2C(=O)NC(=O)/C(=C\C=C\c3ccco3)C2=O)cc1 | -92*
O=[N+]([O-])c1ccccc1-c1cc(-c2ccccc2)cc(-c2ccccc2)[n+]1Cc1ccccc1Cl | 64
Cc1ccc(-n2c(C)nc3cc(Cl)ccc3c2=O)nc1 | -117*
O=C(NC1CCCCC1)Oc1cc2oc(=O)sc2cc1Cl | -62*
O=C(Nc1ccc2c(c1)OCO2)c1cn(Cc2ccc(F)cc2)nn1 | -76*
Cc1cc(C(=O)Nc2ccccc2)nn1C(C)(C)C | -112*
C/C1=C\[C@@H](C)C/C=C/[C@H]2[C@@H]3O[C@]3(C)[C@@H](C)[C@H]3[C@H](Cc4c[nH]c5ccccc45)NC(=O)[C@]32C(=O)/C=C/C(=O)[C@@H]1O | 81
CN(C)C(=O)Oc1ccc2c(=O)c(Oc3ccccc3Br)coc2c1 | -77*
COc1cccc(C2=NOC(C(=O)N3CCC4(CC3)OCCO4)C2)c1 (centres undefined) | -105*
COc1ccc(-c2nc3ccccc3c(=O)o2)cc1 | -65*
C/C=C(\C)C(=O)N[C@@H](c1ccccc1)[C@@H](O)C(=O)O[C@H]1C[C@@]2(O)[C@@H](OC(=O)c3ccccc3)C3[C@](C)(C(=O)[C@H](O)C(=C1C)C2(C)C)[C@@H](O)C[C@H]1OC[C@@]31OC(C)=O (some centres undefined) | 98
Nc1ncnc2c1ccn2[C@@H]1O[C@H](CO)[C@@H](O)[C@H]1O | 107
CCc1ccc(N2C(=O)NC(=O)/C(=C/c3cccn3CCOc3ccc(C(C)CC)cc3)C2=O)cc1 (centres undefined) | -82*
CCCC(=O)Nc1cc(C(=O)N2CCC3(CC2)OCCO3)ccc1S(=O)(=O)c1ccc(C)cc1 | 35
CN(C)c1ccc(/C=C/C=C2/C(=O)NC(=O)N(c3ccccc3)C2=O)cc1 | -96*
O=C(CSc1ccccc1)N1CCC2(CC1)OCCO2 | -92*
CCC(=NCCC1=CCCCC1)c1c(O)[nH]c(=O)[nH]c1=O | 48
Cc1ccc2nc(N3CCN(C)CC3)[nH]c2c1 | -96*
O=C(/C=C/c1ccccc1)c1c(O)n(CCc2ccccc2)c(=O)[nH]c1=O | -83*
SMILES | aSyn UTR act
O=C1C(=O)c2ccccc2-c2ccccc21 | 119
C=C1[C@@H](C)[C@H]2[C@H](Cc3ccccc3)NC(=O)[C@]23OC(=O)/C=C/[C@H](O)CCC[C@@H](C)C/C=C/[C@H]3[C@@H]1O | 109
O=Cc1cn(Cc2cccc(F)c2)c2ccccc12 | 52
CC1CC(OP(O)(=S)c2ccc(N(C)C)cc2NC(=O)c2cccs2)CC(C)(C)C1 (centres undefined) | -113*
COc1cc(C=C2C(=O)NC(=O)NC2=O)ccc1OS(=O)(=O)c1ccccc1[N+](=O)[O-] | -96*
CC(C)n1c(O)c(C2c3cc(Cl)ccc3Oc3[nH]c(=O)n(C(C)C)c(=O)c32)c(=O)[nH]c1=O (centres undefined) | -88*
CN(C)c1ccc(C(=O)c2ccc(N(C)C)cc2)cc1 | -108*
O=C1NC(=O)N(c2ccccc2)C(=O)/C1=C/C=C/c1ccco1 | -136*
CCCCCn1c(=O)c(C(=O)Nc2cnccn2)c(O)c2ccccc21 | 98
Cn1c(O)c(Cc2ccc(OCc3ccccc3)cc2)c(=O)n(C)c1=O | -140*
N#Cc1cc2c(nc1SCC(=O)Nc1ccc(Cl)cc1)C1CCN2CC1 | -159*
CC1(C)CN=C(Nc2nc3ccccc3s2)S1 | -118*
O=C(C1CC(c2ccc(Cl)c(Cl)c2)=NO1)N1CCC2(CC1)OCCO2 (centres undefined) | -131*
O=c1[nH]c(=S)[nH]c(O)c1N=Nc1ccc(SC(F)F)cc1 | -72*
C[C@@H]1C[C@H]2OC(=O)C3(CO3)[C@H]2[C@H](O)[C@]2(C)C(=O)C3OC3[C@@H]12 (some centres undefined) | -63*
NC(N)=N/N=C/c1ccc(N(c2ccccc2)c2ccccc2)cc1 | 138
O=C(C1CCN(c2nc3ccc(Br)cc3s2)CC1)N1CCC2(CC1)OCCO2 | -80*
NC(Cc1nc2ccccc2[nH]1)c1ccc(Cl)cc1 (centres undefined) | -167*
Nc1ccccc1C(=O)OCC(=O)c1ccc2c(c1)OCCO2 | -64*
COc1ccc(-[n+]2c(-c3ccccc3)cc(-c3ccccc3)cc2-c2ccccc2)cc1 | 81
COc1cc(/C=C/C(=O)c2c(O)n(CCc3ccccc3)c(=O)[nH]c2=O)ccc1O | -69*

High-throughput results as filed in PubChem BioAssay.
